# Results published in the supplement of paper PMC9135407.
# Several values for one entry are separate records, joined by “and”; a condition that tells them apart may be missing. Identical values can stand only once. Counter-ions that a name gives are not always drawn. In all, about 5,800 compounds went through this assay and about 620 (11%) showed activity.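 The calls were made as follows: active = score above a cut-off or among the top three wells of a plate; in these data no inactive exceeds 0.85.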 Many of the other results were omitted from the sample, so actives are more common in it than they were.
# System: primary human hepatic stellate cells (donor 1)
# Test: scaled lipid accumulation score (0 = DMSO-like, 1 = nortriptyline-like); higher = stronger HSC inactivation (lipid re-accumulation), active = hit call of the paper
# Conditions: 48 h
# [1] = library stock concentration: 1 mM
# [2] = library stock concentration: 10 mM
# [3] = library stock concentration: 80 uM
# [4] = library stock concentration: 400 uM
# [5] = library stock concentration: 2 mM
# [6] = library stock concentration: 3.33 mM
structure (smiles),measurement,setting,value
O=C(O)CCCCC1CCSS1 (racemic) [DL-.alpha.-Lipoic Acid],scaled lipid accumulation score,[1],≤ 0 (inactive)
C[C@H]1C[C@H]2[C@@H]3CCC4=CC(=O)C=C[C@]4(C)[C@@]3(F)[C@@H](O)C[C@]2(C)[C@@]1(O)C(=O)COP(=O)(O)O,scaled lipid accumulation score,[2],≤ 0 (inactive)
CC(C)CCN1c2nc(Nc3cc(F)c(O)c(F)c3)ncc2N(C)C(=O)C1C (stereo not drawn),scaled lipid accumulation score,[3],≤ -0.001 (inactive)
same,scaled lipid accumulation score,[4],≤ -0.001 (inactive) and ≤ -0.005 (inactive)
same,scaled lipid accumulation score,[5],≤ -0.001 (inactive) and 0.123 (inactive)
same,scaled lipid accumulation score,[6],≤ 0 (inactive)
same,scaled lipid accumulation score,[2],≤ 0 (inactive) and ≤ -0.001 (inactive) and 0.36 (inactive)
CC[C@@H]1C(=O)N(C)c2cnc(Nc3ccc(C(=O)N[C@H]4CC[C@H](N5CCN(CC6CC6)CC5)CC4)cc3OC)nc2N1C(C)C [Volasertib] [listing 1 of 2 here],scaled lipid accumulation score,[3],0.154 (inactive)
same,scaled lipid accumulation score,[4],0.358 (inactive)
same,scaled lipid accumulation score,[5],0.451 (inactive)
COc1cc(C(=O)NC2CCN(C)CC2)ccc1Nc1ncc2c(n1)N(C1CCCC1)CCC(=O)N2C(C)C [listing 1 of 2 here],scaled lipid accumulation score,[3],≤ 0 (inactive)
same,scaled lipid accumulation score,[4],≤ 0 (inactive)
same,scaled lipid accumulation score,[5],0.132 (inactive)
COc1cc(C(=O)NC2CCN(C)CC2)ccc1Nc1ncc2c(n1)N(C1CCCC1)C(C)CC(=O)N2C (stereo not drawn),scaled lipid accumulation score,[3],≤ 0 (inactive)
same,scaled lipid accumulation score,[4],≤ 0 (inactive)
same,scaled lipid accumulation score,[5],0.177 (inactive)
same,scaled lipid accumulation score,[2],0.428 (inactive)
CC[C@@H]1C(=O)N(C)c2cnc(Nc3ccc(C(=O)N[C@H]4CC[C@H](N5CCN(CC6CC6)CC5)CC4)cc3OC)nc2N1C(C)C [Volasertib (BI 6727)],scaled lipid accumulation score,[6],0.97 (active)
same,scaled lipid accumulation score,[2],0.916 (active)
CCOc1cc(N2CCC(O)CC2)ccc1Nc1ncc2c(n1)N(C)c1ccccc1C(=O)N2C,scaled lipid accumulation score,[3],≤ -0.009 (inactive)
same,scaled lipid accumulation score,[4],0.026 (inactive)
same,scaled lipid accumulation score,[5],≤ -0.009 (inactive)
same,scaled lipid accumulation score,[6],≤ -0.009 (inactive)
same,scaled lipid accumulation score,[2],0.473 (inactive) and 0.012 (inactive)
COc1cc(C(=O)NC2CCN(C)CC2)ccc1Nc1ncc2c(n1)N(C1CCCC1)CCC(=O)N2C(C)C [listing 2 of 2 here],scaled lipid accumulation score,[2],0.868 (active)
CC[C@@H]1C(=O)N(C)c2cnc(Nc3ccc(C(=O)N[C@H]4CC[C@H](N5CCN(CC6CC6)CC5)CC4)cc3OC)nc2N1C(C)C [Volasertib] [listing 2 of 2 here],scaled lipid accumulation score,[2],1.17 (active)
CC[C@@H]1C(=O)N(C)c2cnc(Nc3ccc(C(=O)NC4CCN(C)CC4)cc3OC)nc2N1C1CCCC1 [listing 1 of 2 here],scaled lipid accumulation score,[3],0.007 (inactive)
same,scaled lipid accumulation score,[4],0.527 (inactive)
same,scaled lipid accumulation score,[5],0.722 (inactive) and 0.628 (inactive)
same,scaled lipid accumulation score,[6],0.569 (inactive)
same,scaled lipid accumulation score,[2],0.749 (inactive) and 0.538 (inactive) and 0.259 (inactive)
CC[C@@H]1C(=O)N(C)c2cnc(Nc3ccc(C(=O)NC4CCN(C)CC4)cc3OC)nc2N1C1CCCC1 [listing 2 of 2 here],scaled lipid accumulation score,[4],1.02 (active)
COc1cc(C(=O)NC2CCN(C)CC2)ccc1Nc1ncc2c(n1)N(C1CCCC1)CC(F)(F)C(=O)N2C,scaled lipid accumulation score,[6],0.271 (inactive)
same,scaled lipid accumulation score,[2],0.722 (inactive)
CC(=O)Nc1cccc(-n2c(=O)n(C3CC3)c(=O)c3c(Nc4ccc(I)cc4F)n(C)c(=O)c(C)c32)c1,scaled lipid accumulation score,[3],≤ -0.009 (inactive)
same,scaled lipid accumulation score,[4],≤ -0.003 (inactive)
same,scaled lipid accumulation score,[5],0.049 (inactive)
same,scaled lipid accumulation score,[6],≤ 0 (inactive)
same,scaled lipid accumulation score,[2],≤ 0 (inactive) and 0.058 (inactive)
O=C(N/N=C/c1ccc(O)c(O)c1)c1cc2ccccc2cc1O [Dynasore],scaled lipid accumulation score,[6],≤ -0.009 (inactive)
same,scaled lipid accumulation score,[2],0.182 (inactive)
"CN=C(N)NCCC[C@H](N)C(=O)O [L-Ornithine, N5-[imino(methylamino)methyl]-[CAS]]",scaled lipid accumulation score,[2],≤ 0 (inactive)
O=C(O[C@H]1[C@H](Oc2ccccc2COC(=O)C2(O)C=CCCC2=O)O[C@H](CO)[C@@H](O)[C@@H]1O)c1ccccc1 (stereo partly drawn),scaled lipid accumulation score,[2],≤ 0 (inactive)
COc1cccc(OC)c1OCCNCC1COc2ccccc2O1 (stereo not drawn) [WB-4101 hydrochloride],scaled lipid accumulation score,[2],0.182 (inactive)
COc1cccc(OC)c1OCCNCC1COc2ccccc2O1 (stereo not drawn) [WB 4101 hydrochloride],scaled lipid accumulation score,[2],0.337 (inactive)
CCCCC[C@@H](O)/C=C/[C@H]1[C@H](C/C=C\CCCC(=O)O)[C@H](O)C[C@@H]1O [ent-Prostaglandin F2.alpha.],scaled lipid accumulation score,[1],≤ 0 (inactive)
CCOC(=O)/C=C/[C@H](CC(C)C)NC(=O)[C@H](CO)NC(=O)[C@@H](NC(=O)c1cccc(O)c1C)C(C)C,scaled lipid accumulation score,[1],≤ 0 (inactive)
C[C@@H]1C(=O)NC2=Nc3cccc(Cl)c3CN21 [Quazinone],scaled lipid accumulation score,[2],≤ 0 (inactive)
N=C1C=CC(=C(c2ccc(N)cc2)c2ccc(N)cc2)C=C1 [Pararosaniline pamoate],scaled lipid accumulation score,library stock concentration: 3 mM,0.375 (inactive)
same,scaled lipid accumulation score,[2],0.435 (inactive)
C=CC(=O)Nc1cccc(Nc2nc(NC3CCC(N(C)C)CC3)nc3c2ncn3C(C)C)c1 (stereo not drawn),scaled lipid accumulation score,[3],≤ 0 (inactive)
same,scaled lipid accumulation score,[4],≤ 0 (inactive)
same,scaled lipid accumulation score,[5],≤ 0 (inactive)
same,scaled lipid accumulation score,[2],0.782 (inactive)
CCCCC[C@H](O)/C=C/[C@H]1C=CC(=O)[C@@H]1CCCCCCC(=O)OCC [Prostaglandin A1 ethyl ester],scaled lipid accumulation score,[1],≤ 0 (inactive)
NC(N)=O,scaled lipid accumulation score,[2],≤ 0 (inactive)
same,scaled lipid accumulation score,library stock concentration: 33.3 mM,≤ 0 (inactive)
CC/C=C\C/C=C\C/C=C\C/C=C\CCCCC(=O)O [Stearidonic Acid],scaled lipid accumulation score,[1],≤ 0 (inactive)
C=C1C[C@H](O)[C@H](C/C=C\CCCC(=O)O)[C@H]1/C=C/C(=O)CCCCC [11-deoxy-11-methylene-15-keto Prostaglandin D2],scaled lipid accumulation score,[1],≤ 0 (inactive)
COc1cc(C(=O)N2CCC(N3CCN(C)CC3)CC2)ccc1Nc1ncc2c(n1)N(C)c1ccccc1C(=O)N2C [listing 1 of 2 here],scaled lipid accumulation score,[2],0.929 (active)
COc1cc(N2CCC(N)CC2)ccc1Nc1ncc(Cl)c(-c2c[nH]c3ccccc23)n1,scaled lipid accumulation score,[6],0.146 (inactive)
same,scaled lipid accumulation score,[2],0.238 (inactive)
COc1cc(C(=O)N2CCC(N3CCN(C)CC3)CC2)ccc1Nc1ncc2c(n1)N(C)c1ccccc1C(=O)N2C [listing 2 of 2 here],scaled lipid accumulation score,[3],≤ 0 (inactive)
same,scaled lipid accumulation score,[4],0.015 (inactive)
same,scaled lipid accumulation score,[5],0.329 (inactive)
COc1cc(N2CCC(N3CCN(C)CC3)CC2)ccc1Nc1ncc(Cl)c(-c2c[nH]c3ccccc23)n1 [listing 1 of 2 here],scaled lipid accumulation score,[3],0.057 (inactive)
same,scaled lipid accumulation score,[4],0.358 (inactive)
COc1cc(N2CCN(C)CC2)ccc1Nc1ncc2c(n1)N(C)c1ccccc1C(=O)N2C,scaled lipid accumulation score,[3],0.087 (inactive)
same,scaled lipid accumulation score,[4],0.062 (inactive)
same,scaled lipid accumulation score,[5],0.241 (inactive)
same,scaled lipid accumulation score,[2],0.703 (inactive)
COc1cc(N2CCC(N3CCN(C)CC3)CC2)ccc1Nc1ncc(Cl)c(-c2c[nH]c3ccccc23)n1 [listing 2 of 2 here],scaled lipid accumulation score,[5],0.981 (active)
same,scaled lipid accumulation score,[2],0.967 (active)
